# Residue numbers refer to the chain shown, from its start.
# Columns and labels:
# Assay in all cases: PBM; 200 nM protein, PBS
# Settings in all cases: dsDNA, one strand shown
# [1] = molecular target: HOXB4 (Homo sapiens, UniProt P17483 148-234)
# [2] = molecular target: HOXA4 (Homo sapiens, UniProt Q00056 201-287, W262R)
# [3] = molecular target: HOXA2 (Homo sapiens, UniProt O43364 129-215, R185T)
# [4] = molecular target: HOXA4 (Homo sapiens, UniProt Q00056 201-287, R217L)
# [5] = molecular target: HOXB4 (Homo sapiens, UniProt P17483 148-234, V174I)
# Chain of HOXB4 (Homo sapiens, UniProt P17483 148-234, V174I) (P17483 148-234 V174I): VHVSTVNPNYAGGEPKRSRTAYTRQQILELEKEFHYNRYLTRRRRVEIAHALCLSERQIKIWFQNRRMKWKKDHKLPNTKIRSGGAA
# [6] = molecular target: HOXA2 (Homo sapiens, UniProt O43364 129-215, R185K)
# Chain of HOXA2 (Homo sapiens, UniProt O43364 129-215, R185K) (O43364 129-215 R185K): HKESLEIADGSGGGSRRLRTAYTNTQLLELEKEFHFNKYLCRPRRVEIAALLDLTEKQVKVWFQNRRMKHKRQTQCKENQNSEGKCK
# [7] = molecular target: HOXA4 (Homo sapiens, UniProt Q00056 201-287)
# Chain of HOXA4 (Homo sapiens, UniProt Q00056 201-287) (Q00056 201-287): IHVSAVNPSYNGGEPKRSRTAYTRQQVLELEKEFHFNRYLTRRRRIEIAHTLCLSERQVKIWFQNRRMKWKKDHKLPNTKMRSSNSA
# [8] = molecular target: HOXA2 (Homo sapiens, UniProt O43364 129-215, Y150S)
# Chain of HOXA2 (Homo sapiens, UniProt O43364 129-215, Y150S) (O43364 129-215 Y150S): as the sequence (O43364 129-215 R185K) above, with Y22S, K57R counted along it
# [9] = molecular target: HOXA4 (Homo sapiens, UniProt Q00056 201-287, W262F)
# Chain of HOXA4 (Homo sapiens, UniProt Q00056 201-287, W262F) (Q00056 201-287 W262F): as the sequence (Q00056 201-287) above, with W62F counted along it
# [10] = molecular target: HOXA2 (Homo sapiens, UniProt O43364 129-215)
# Chain of HOXA2 (Homo sapiens, UniProt O43364 129-215) (O43364 129-215): as the sequence (O43364 129-215 R185K) above, with K57R counted along it
# [11] = molecular target: HOXA7 (Homo sapiens, UniProt P31268 116-202)
# Chain of HOXA7 (Homo sapiens, UniProt P31268 116-202) (P31268 116-202): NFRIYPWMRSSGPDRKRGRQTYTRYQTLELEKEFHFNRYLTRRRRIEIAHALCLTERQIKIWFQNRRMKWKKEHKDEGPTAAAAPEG
# [12] = molecular target: T1, VENTX (Homo sapiens, UniProt O95231 78-163, Y115F)
# T1 sequence: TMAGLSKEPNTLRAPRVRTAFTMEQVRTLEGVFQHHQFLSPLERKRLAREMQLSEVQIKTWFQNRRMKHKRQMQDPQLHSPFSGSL
# [13] = molecular target: HOXB6 (Homo sapiens, UniProt P17509 132-218, K202E)
# Chain of HOXB6 (Homo sapiens, UniProt P17509 132-218, K202E) (P17509 132-218 K202E): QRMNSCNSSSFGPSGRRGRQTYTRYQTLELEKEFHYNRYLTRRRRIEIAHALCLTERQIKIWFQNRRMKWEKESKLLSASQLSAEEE
# [14] = molecular target: VAX1 (Homo sapiens, UniProt Q5SQQ9 86-172)
# Chain of VAX1 (Homo sapiens, UniProt Q5SQQ9 86-172) (Q5SQQ9 86-172): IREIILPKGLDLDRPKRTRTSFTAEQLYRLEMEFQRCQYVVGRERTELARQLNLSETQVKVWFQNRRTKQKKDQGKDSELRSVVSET
# [15] = molecular target: VAX1 (Homo sapiens, UniProt Q5SQQ9 86-172, T142I)
# Chain of VAX1 (Homo sapiens, UniProt Q5SQQ9 86-172, T142I) (Q5SQQ9 86-172 T142I): as the sequence (Q5SQQ9 86-172) above, with T57I counted along it
# [16] = molecular target: HOXA7 (Homo sapiens, UniProt P31268 116-202, W177C)
# Chain of HOXA7 (Homo sapiens, UniProt P31268 116-202, W177C) (P31268 116-202 W177C): as the sequence (P31268 116-202) above, with W62C counted along it
# [17] = molecular target: VAX1 (Homo sapiens, UniProt Q5SQQ9 86-172, K157R)
# Chain of VAX1 (Homo sapiens, UniProt Q5SQQ9 86-172, K157R) (Q5SQQ9 86-172 K157R): as the sequence (Q5SQQ9 86-172) above, with K72R counted along it
# [18] = molecular target: HOXB6 (Homo sapiens, UniProt P17509 132-218)
# Chain of HOXB6 (Homo sapiens, UniProt P17509 132-218) (P17509 132-218): as the sequence (P17509 132-218 K202E) above, with E71K counted along it
# [19] = molecular target: ALX4 (Homo sapiens, UniProt Q9H161 200-286)
# Chain of ALX4 (Homo sapiens, UniProt Q9H161 200-286) (Q9H161 200-286): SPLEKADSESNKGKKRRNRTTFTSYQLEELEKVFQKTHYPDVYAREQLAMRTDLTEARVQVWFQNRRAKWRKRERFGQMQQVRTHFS
# [20] = molecular target: T2, PAX4 (Homo sapiens, UniProt O43316 9-242, R200K)
# T2 sequence: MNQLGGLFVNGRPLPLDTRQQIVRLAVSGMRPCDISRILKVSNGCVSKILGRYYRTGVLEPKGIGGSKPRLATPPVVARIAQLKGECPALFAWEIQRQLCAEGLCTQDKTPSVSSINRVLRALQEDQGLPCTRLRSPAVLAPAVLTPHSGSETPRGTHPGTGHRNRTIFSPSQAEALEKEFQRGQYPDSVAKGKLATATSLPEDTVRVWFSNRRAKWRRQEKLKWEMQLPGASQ
# [21] = molecular target: PRRX1 (Homo sapiens, UniProt P54821 80-166, F113S)
# Chain of PRRX1 (Homo sapiens, UniProt P54821 80-166, F113S) (P54821 80-166 F113S): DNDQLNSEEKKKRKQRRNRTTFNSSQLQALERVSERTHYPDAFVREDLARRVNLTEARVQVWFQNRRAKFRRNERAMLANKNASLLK
# [22] = molecular target: ALX4 (Homo sapiens, UniProt Q9H161 200-286, Q225E)
# Chain of ALX4 (Homo sapiens, UniProt Q9H161 200-286, Q225E) (Q9H161 200-286 Q225E): as the sequence (Q9H161 200-286) above, with Q26E counted along it
# [23] = molecular target: ALX1 (Homo sapiens, UniProt Q15699 118-204, L144V)
# Chain of ALX1 (Homo sapiens, UniProt Q15699 118-204, L144V) (Q15699 118-204 L144V): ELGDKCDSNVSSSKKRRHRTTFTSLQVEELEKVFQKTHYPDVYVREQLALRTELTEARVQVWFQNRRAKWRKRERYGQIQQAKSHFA
# [24] = molecular target: ALX3 (Homo sapiens, UniProt O95076 139-225, N203Q)
# Chain of ALX3 (Homo sapiens, UniProt O95076 139-225, N203Q) (O95076 139-225 N203Q): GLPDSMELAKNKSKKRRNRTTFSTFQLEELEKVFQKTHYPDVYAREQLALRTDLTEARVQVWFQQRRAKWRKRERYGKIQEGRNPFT
# [25] = molecular target: ALX1 (Homo sapiens, UniProt Q15699 118-204, L144R)
# Chain of ALX1 (Homo sapiens, UniProt Q15699 118-204, L144R) (Q15699 118-204 L144R): as the sequence (Q15699 118-204 L144V) above, with V27R counted along it
# [26] = molecular target: ALX3 (Homo sapiens, UniProt O95076 139-225)
# Chain of ALX3 (Homo sapiens, UniProt O95076 139-225) (O95076 139-225): as the sequence (O95076 139-225 N203Q) above, with Q65N counted along it
# [27] = molecular target: T3, PAX4 (Homo sapiens, UniProt O43316 9-242, F177Y)
# T3 sequence: T2 sequence with F169Y, K192R
# [28] = molecular target: HESX1 (Homo sapiens, UniProt Q9UBX0 95-180, R109Q)
# Chain of HESX1 (Q9UBX0 95-180 R109Q): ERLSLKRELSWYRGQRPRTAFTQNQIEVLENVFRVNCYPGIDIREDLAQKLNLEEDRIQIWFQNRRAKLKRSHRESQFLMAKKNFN
# [29] = molecular target: ALX3 (Homo sapiens, UniProt O95076 139-225, L168Q)
# Chain of ALX3 (Homo sapiens, UniProt O95076 139-225, L168Q) (O95076 139-225 L168Q): as the sequence (O95076 139-225 N203Q) above, with L30Q, Q65N counted along it
# [30] = molecular target: ALX3 (Homo sapiens, UniProt O95076 139-225, L168V)
# Chain of ALX3 (Homo sapiens, UniProt O95076 139-225, L168V) (O95076 139-225 L168V): as the sequence (O95076 139-225 N203Q) above, with L30V, Q65N counted along it
# [31] = molecular target: ALX1 (Homo sapiens, UniProt Q15699 118-204)
# Chain of ALX1 (Homo sapiens, UniProt Q15699 118-204) (Q15699 118-204): as the sequence (Q15699 118-204 L144V) above, with V27L counted along it
# [32] = molecular target: ALX3 (Homo sapiens, UniProt O95076 139-225, N203S)
# Chain of ALX3 (Homo sapiens, UniProt O95076 139-225, N203S) (O95076 139-225 N203S): as the sequence (O95076 139-225 N203Q) above, with Q65S counted along it
# [33] = molecular target: PRRX1 (Homo sapiens, UniProt P54821 80-166)
# Chain of PRRX1 (Homo sapiens, UniProt P54821 80-166) (P54821 80-166): as the sequence (P54821 80-166 F113S) above, with S34F counted along it
# [34] = molecular target: HOXC9 (Homo sapiens, UniProt P31274 178-260, K195R)
# Chain of HOXC9 (Homo sapiens, UniProt P31274 178-260, K195R) (P31274 178-260 K195R): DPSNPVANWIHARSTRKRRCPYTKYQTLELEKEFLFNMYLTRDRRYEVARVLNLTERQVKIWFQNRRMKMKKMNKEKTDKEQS
# [35] = molecular target: HOXC9 (Homo sapiens, UniProt P31274 178-260)
# Chain of HOXC9 (Homo sapiens, UniProt P31274 178-260) (P31274 178-260): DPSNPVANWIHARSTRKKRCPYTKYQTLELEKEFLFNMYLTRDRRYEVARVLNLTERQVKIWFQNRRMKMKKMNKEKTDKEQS
# [36] = molecular target: HOXC9 (Homo sapiens, UniProt P31274 178-260, R193K)
# Chain of HOXC9 (Homo sapiens, UniProt P31274 178-260, R193K) (P31274 178-260 R193K): as the sequence (P31274 178-260) above, with R16K counted along it
# [37] = molecular target: HOXC9 (Homo sapiens, UniProt P31274 178-260, R222W)
# Chain of HOXC9 (Homo sapiens, UniProt P31274 178-260, R222W) (P31274 178-260 R222W): as the sequence (P31274 178-260) above, with R45W counted along it
# Chain of HOXA4 (Homo sapiens, UniProt Q00056 201-287, R217L) (Q00056 201-287 R217L): as the sequence (Q00056 201-287) above, with R17L counted along it
# Chain of HOXB4 (Homo sapiens, UniProt P17483 148-234) (P17483 148-234): as the sequence (P17483 148-234 V174I) above, with I27V counted along it
# Chain of HOXA4 (Homo sapiens, UniProt Q00056 201-287, W262R) (Q00056 201-287 W262R): as the sequence (Q00056 201-287) above, with W62R counted along it
# Chain of HOXA2 (Homo sapiens, UniProt O43364 129-215, R185T) (O43364 129-215 R185T): as the sequence (O43364 129-215 R185K) above, with K57T counted along it
sequence,measurement,setting,value
CGCCGGGC,binding signal,[1],"7.64 upbm affinity estimate (log intensity, higher = more binding, comparable within an allelic series)"
same,binding signal,[2],"9.72 upbm affinity estimate (log intensity, higher = more binding, comparable within an allelic series)"
same,binding signal,[3],"7.33 upbm affinity estimate (log intensity, higher = more binding, comparable within an allelic series)"
same,binding signal,[4],"9.76 upbm affinity estimate (log intensity, higher = more binding, comparable within an allelic series)"
same,binding signal,[5],"7.67 upbm affinity estimate (log intensity, higher = more binding, comparable within an allelic series)"
same,binding signal,[6],"10.2 upbm affinity estimate (log intensity, higher = more binding, comparable within an allelic series)"
same,binding signal,[7],"9.84 upbm affinity estimate (log intensity, higher = more binding, comparable within an allelic series)"
same,binding signal,[8],"10.4 upbm affinity estimate (log intensity, higher = more binding, comparable within an allelic series)"
same,binding signal,[9],"9.99 upbm affinity estimate (log intensity, higher = more binding, comparable within an allelic series)"
same,binding signal,[10],"7.24 upbm affinity estimate (log intensity, higher = more binding, comparable within an allelic series)"
TAATGACA,binding signal,[1],"13 upbm affinity estimate (log intensity, higher = more binding, comparable within an allelic series)"
same,binding signal,[2],"10.6 upbm affinity estimate (log intensity, higher = more binding, comparable within an allelic series)"
same,binding signal,[11],"11.2 upbm affinity estimate (log intensity, higher = more binding, comparable within an allelic series)"
same,binding signal,[12],"11.5 upbm affinity estimate (log intensity, higher = more binding, comparable within an allelic series)"
same,binding signal,[13],"10 upbm affinity estimate (log intensity, higher = more binding, comparable within an allelic series)"
same,binding signal,[3],"12.6 upbm affinity estimate (log intensity, higher = more binding, comparable within an allelic series)"
same,binding signal,[4],"12.2 upbm affinity estimate (log intensity, higher = more binding, comparable within an allelic series)"
same,binding signal,[5],"13.7 upbm affinity estimate (log intensity, higher = more binding, comparable within an allelic series)"
same,binding signal,[6],"13.4 upbm affinity estimate (log intensity, higher = more binding, comparable within an allelic series)"
same,binding signal,[7],"13.8 upbm affinity estimate (log intensity, higher = more binding, comparable within an allelic series)"
same,binding signal,[14],"12.8 upbm affinity estimate (log intensity, higher = more binding, comparable within an allelic series)"
same,binding signal,[15],"12.7 upbm affinity estimate (log intensity, higher = more binding, comparable within an allelic series)"
same,binding signal,[8],"11 upbm affinity estimate (log intensity, higher = more binding, comparable within an allelic series)"
same,binding signal,[16],"8.98 upbm affinity estimate (log intensity, higher = more binding, comparable within an allelic series)"
same,binding signal,[9],"11.7 upbm affinity estimate (log intensity, higher = more binding, comparable within an allelic series)"
same,binding signal,[10],"12.5 upbm affinity estimate (log intensity, higher = more binding, comparable within an allelic series)"
same,binding signal,[17],"12.5 upbm affinity estimate (log intensity, higher = more binding, comparable within an allelic series)"
same,binding signal,[18],"11.7 upbm affinity estimate (log intensity, higher = more binding, comparable within an allelic series)"
ATTAATCA,binding signal,[1],"13.2 upbm affinity estimate (log intensity, higher = more binding, comparable within an allelic series)"
same,binding signal,[2],"10.6 upbm affinity estimate (log intensity, higher = more binding, comparable within an allelic series)"
same,binding signal,[19],"13.7 upbm affinity estimate (log intensity, higher = more binding, comparable within an allelic series)"
same,binding signal,[20],"11.6 upbm affinity estimate (log intensity, higher = more binding, comparable within an allelic series)"
same,binding signal,[21],"11.3 upbm affinity estimate (log intensity, higher = more binding, comparable within an allelic series)"
same,binding signal,[13],"9.98 upbm affinity estimate (log intensity, higher = more binding, comparable within an allelic series)"
same,binding signal,[22],"12.7 upbm affinity estimate (log intensity, higher = more binding, comparable within an allelic series)"
same,binding signal,[3],"12.6 upbm affinity estimate (log intensity, higher = more binding, comparable within an allelic series)"
same,binding signal,[4],"12.1 upbm affinity estimate (log intensity, higher = more binding, comparable within an allelic series)"
same,binding signal,[5],"13.9 upbm affinity estimate (log intensity, higher = more binding, comparable within an allelic series)"
same,binding signal,[23],"11.5 upbm affinity estimate (log intensity, higher = more binding, comparable within an allelic series)"
same,binding signal,[24],"8.54 upbm affinity estimate (log intensity, higher = more binding, comparable within an allelic series)"
same,binding signal,[6],"13.3 upbm affinity estimate (log intensity, higher = more binding, comparable within an allelic series)"
same,binding signal,[25],"11.3 upbm affinity estimate (log intensity, higher = more binding, comparable within an allelic series)"
same,binding signal,[7],"13.6 upbm affinity estimate (log intensity, higher = more binding, comparable within an allelic series)"
same,binding signal,[26],"12.3 upbm affinity estimate (log intensity, higher = more binding, comparable within an allelic series)"
same,binding signal,[27],"11 upbm affinity estimate (log intensity, higher = more binding, comparable within an allelic series)"
same,binding signal,[28],"8.96 upbm affinity estimate (log intensity, higher = more binding, comparable within an allelic series)"
same,binding signal,[29],"10.2 upbm affinity estimate (log intensity, higher = more binding, comparable within an allelic series)"
same,binding signal,[30],"9.65 upbm affinity estimate (log intensity, higher = more binding, comparable within an allelic series)"
same,binding signal,[31],"12 upbm affinity estimate (log intensity, higher = more binding, comparable within an allelic series)"
same,binding signal,[9],"11.4 upbm affinity estimate (log intensity, higher = more binding, comparable within an allelic series)"
same,binding signal,[32],"8.61 upbm affinity estimate (log intensity, higher = more binding, comparable within an allelic series)"
same,binding signal,[33],"13.3 upbm affinity estimate (log intensity, higher = more binding, comparable within an allelic series)"
ATAATGAT,binding signal,[1],"13.2 upbm affinity estimate (log intensity, higher = more binding, comparable within an allelic series)"
same,binding signal,[2],"10.6 upbm affinity estimate (log intensity, higher = more binding, comparable within an allelic series)"
same,binding signal,[3],"12.1 upbm affinity estimate (log intensity, higher = more binding, comparable within an allelic series)"
same,binding signal,[4],"12.2 upbm affinity estimate (log intensity, higher = more binding, comparable within an allelic series)"
same,binding signal,[5],"13.8 upbm affinity estimate (log intensity, higher = more binding, comparable within an allelic series)"
same,binding signal,[6],"13.1 upbm affinity estimate (log intensity, higher = more binding, comparable within an allelic series)"
same,binding signal,[7],"13.9 upbm affinity estimate (log intensity, higher = more binding, comparable within an allelic series)"
same,binding signal,[15],"12.3 upbm affinity estimate (log intensity, higher = more binding, comparable within an allelic series)"
same,binding signal,[8],"10.9 upbm affinity estimate (log intensity, higher = more binding, comparable within an allelic series)"
same,binding signal,[9],"11.5 upbm affinity estimate (log intensity, higher = more binding, comparable within an allelic series)"
same,binding signal,[10],"12.1 upbm affinity estimate (log intensity, higher = more binding, comparable within an allelic series)"
CCTACCGC,binding signal,[1],"7.61 upbm affinity estimate (log intensity, higher = more binding, comparable within an allelic series)"
same,binding signal,[34],"9.66 upbm affinity estimate (log intensity, higher = more binding, comparable within an allelic series)"
same,binding signal,[5],"7.56 upbm affinity estimate (log intensity, higher = more binding, comparable within an allelic series)"
same,binding signal,[35],"9.63 upbm affinity estimate (log intensity, higher = more binding, comparable within an allelic series)"
same,binding signal,[36],"9.56 upbm affinity estimate (log intensity, higher = more binding, comparable within an allelic series)"
same,binding signal,[37],"9.71 upbm affinity estimate (log intensity, higher = more binding, comparable within an allelic series)"
ATTCATTA,binding signal,[1],"13.1 upbm affinity estimate (log intensity, higher = more binding, comparable within an allelic series)"
same,binding signal,[2],"10.5 upbm affinity estimate (log intensity, higher = more binding, comparable within an allelic series)"
same,binding signal,[4],"12.1 upbm affinity estimate (log intensity, higher = more binding, comparable within an allelic series)"
same,binding signal,[5],"13.7 upbm affinity estimate (log intensity, higher = more binding, comparable within an allelic series)"
same,binding signal,[7],"13.7 upbm affinity estimate (log intensity, higher = more binding, comparable within an allelic series)"
same,binding signal,[9],"11.6 upbm affinity estimate (log intensity, higher = more binding, comparable within an allelic series)"
ATTTGAAC,binding signal,[1],"9.93 upbm affinity estimate (log intensity, higher = more binding, comparable within an allelic series)"
same,binding signal,[34],"10.9 upbm affinity estimate (log intensity, higher = more binding, comparable within an allelic series)"
same,binding signal,[5],"9.93 upbm affinity estimate (log intensity, higher = more binding, comparable within an allelic series)"
same,binding signal,[35],"10.8 upbm affinity estimate (log intensity, higher = more binding, comparable within an allelic series)"
same,binding signal,[36],"11 upbm affinity estimate (log intensity, higher = more binding, comparable within an allelic series)"
TATTTAAA,binding signal,[1],"11.2 upbm affinity estimate (log intensity, higher = more binding, comparable within an allelic series)"
same,binding signal,[2],"10.5 upbm affinity estimate (log intensity, higher = more binding, comparable within an allelic series)"
same,binding signal,[5],"11.2 upbm affinity estimate (log intensity, higher = more binding, comparable within an allelic series)"
same,binding signal,[7],"12 upbm affinity estimate (log intensity, higher = more binding, comparable within an allelic series)"
TATAATGA,binding signal,[1],"13 upbm affinity estimate (log intensity, higher = more binding, comparable within an allelic series)"
same,binding signal,[2],"10.5 upbm affinity estimate (log intensity, higher = more binding, comparable within an allelic series)"
same,binding signal,[3],"12 upbm affinity estimate (log intensity, higher = more binding, comparable within an allelic series)"
same,binding signal,[4],"11.9 upbm affinity estimate (log intensity, higher = more binding, comparable within an allelic series)"
same,binding signal,[5],"13.5 upbm affinity estimate (log intensity, higher = more binding, comparable within an allelic series)"
same,binding signal,[6],"12.8 upbm affinity estimate (log intensity, higher = more binding, comparable within an allelic series)"
same,binding signal,[7],"13.6 upbm affinity estimate (log intensity, higher = more binding, comparable within an allelic series)"
same,binding signal,[8],"10.9 upbm affinity estimate (log intensity, higher = more binding, comparable within an allelic series)"
same,binding signal,[9],"11.2 upbm affinity estimate (log intensity, higher = more binding, comparable within an allelic series)"
same,binding signal,[10],"12.1 upbm affinity estimate (log intensity, higher = more binding, comparable within an allelic series)"

# Source: paper PMC11006913
